# TEAD-YAP block: TEAD-YAP interaction inhibition. HEK-TIYL cells, TEAD-Gal4/YAP UAS-luciferase luminescence. inhibition, % at 9.12 µM. 1.4% of 640,000 active; in the data active = inhibition above about 32%;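 note: 0% = median of test compound wells and 100% = reference inhibitor wells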
# FBW7 act: activators of human E3 ligase FBW7; 0.13% of 650,000 active; Q969H0; AlphaScreen FBW7–phospho-cyclin E peptide binding, activator screen; AID 1259310; normalized activity (activation), % at 26.1 µM; in the data active = normalized activity above about 1.9%;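 note: purified mutant Fbw7 with reduced substrate affinity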
# GPR151 activ: activators of human GPR151 | Q8TDV0 | 1% of 650,000 active | activation, % at 11.2 µM | PathHunter beta-arrestin GPR151 cells, luminescence; in the data active = activation above about 4.9%;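 note: 0% = median of compound wells and 100% = cells with positive control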
# Target sequence (Q8TDV0 whole entry, looked up): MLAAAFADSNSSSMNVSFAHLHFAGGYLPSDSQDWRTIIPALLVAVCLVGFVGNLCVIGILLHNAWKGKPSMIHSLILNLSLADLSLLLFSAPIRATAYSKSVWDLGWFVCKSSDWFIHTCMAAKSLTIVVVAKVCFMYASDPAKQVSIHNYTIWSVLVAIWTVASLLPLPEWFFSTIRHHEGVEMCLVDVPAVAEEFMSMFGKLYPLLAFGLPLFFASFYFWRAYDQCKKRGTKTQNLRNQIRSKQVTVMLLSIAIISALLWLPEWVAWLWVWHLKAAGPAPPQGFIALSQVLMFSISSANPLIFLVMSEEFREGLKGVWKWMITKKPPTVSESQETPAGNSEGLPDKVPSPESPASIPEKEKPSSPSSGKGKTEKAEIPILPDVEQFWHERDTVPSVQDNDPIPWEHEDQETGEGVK
# MITF primary: blocks human microphthalmia-associated transcription factor | 0.91% of 650,000 active | inhibition, % at 2.6 µM | AlphaScreen MITF homodimerization, bead proximity signal | O75030; in the data active = inhibition above about 50%;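 note: 0% = vehicle wells with protein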
# GPR151 conf act: confirmation of human GPR151 activators; activation, % at 11.2 µM; 6,700 tested, under 10 active; AID 1508609; GPR151 PathHunter beta-arrestin cells, luminescence, 90 min; % of EA-reagent control over plate median; shares compounds with GPR151 activ;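 active = mean percent activation across replicates above the confirmation screen cutoff of 4.91%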
# GPR119 counter: GPR119 activation, counter-screen for GPR151 activators; 0.3% of 6,700 active; GPR119 PathHunter beta-arrestin cells, luminescence, 90 min; 0 = compound-well median, 100 = enzyme-acceptor control; activation, % at 11.2 µM; shares compounds with GPR151 activ;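 active = mean percent activation in the counterscreen above 29.09%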;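 note: counterscreen on off-target GPR119 to flag nonselective hits from the GPR151 activator screen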
# The depositor's hits bear a star; · = no result given; ! = not active in a repeat. Only some compounds are listed: those with a hit (about 3.5% of all), similar ones and a draw of the others.
SMILES,TEAD-YAP block,FBW7 act,GPR151 activ,MITF primary,GPR151 conf act,GPR119 counter
CSc1ccccc1C(=O)Nc1nc2cc(C)cc(C)c2s1,-10,0,0,-16,·,·
CCC(=O)NNc1nc2ccc(OC)cc2s1,3,1,6.3*,-9,1,6
CCOC(=O)c1sc(NC(=O)c2c(F)cccc2F)nc1C,-7,0,7.8*,-6,0,16
CCNC(=O)c1ccc(-c2ccccc2)cc1,-33,0,-1,1,·,·
COc1ccc(OC(C)C(=O)Nc2cc(C)ccc2C)cc1 (stereo unspecified),9,0,5.0*,-3,2,1
Cn1c(/C=C/c2ccccc2)c([N+](=O)[O-])c(=O)n(C)c1=O,25,0,0,-6,·,·
CCC(C)c1ccc(NC(=O)CSc2nnnn2-c2ccc(OC)cc2)cc1 (stereo unspecified),6,1,5.6*,13,1,0
COC(=O)COc1ccc(S(=O)(=O)Nc2ccc(S(N)(=O)=O)cc2)cc1C,-6,0,5.9*,3,1,-1
Nc1c[n+]2c(n1-c1ccc(Br)cc1)CCCCC2,3,0,1,1,·,·
O=C(Cc1ccc(Br)cc1)NCc1cccs1,28,-1,1,-4,·,·
COc1ccc(Cc2nn3c(-c4ccc(C)cc4)nnc3s2)cc1,8,0,6.4*,12,0,0
COc1cc(Nc2nc(NCCO)c3ncn(-c4ccsc4)c3n2)cc(OC)c1OC,37*,0,5.6*,0,0,12
CCOc1cc(CNn2nnnc2N)cc(Cl)c1OCC(=O)NC(C)(C)C,8,0,5.2*,-3,0,-4
CCc1nc2sc(C(c3cccc(OC)c3)N3CCC(C(N)=O)CC3)c(O)n2n1 (stereo unspecified),-2,0,5.8*,6,-1,-4
O=C(NCc1ccc2c(c1)OCO2)c1cc(-c2ccccc2Cl)nc2ccccc12,19,0,0,7,·,·
O=C(OCc1ccc([N+](=O)[O-])cc1Cl)c1cc2ccccc2oc1=O,1,0,0,13,·,·
CC(C)Sc1nc(-c2ccco2)nc2c1c(=O)n(C)c(=O)n2C,-6,0,2,-7,·,·
CN(C(=O)Cc1ccccc1)c1nnc(C23CC4CC(CC(C4)C2)C3)s1,5,0,0,-10,·,·
COc1cc2c(C(=O)O)c(C)n(-c3ccccc3)c2c2ccccc12,14,0,2,-2,·,·
CC(=O)Nc1ccccc1NC(=O)c1cc([N+](=O)[O-])ccc1Cl,3,0,1,-4,·,·
Cc1ccc(OCC(=O)NCc2nc(-c3cccc(C)c3)no2)cc1,18,1,-2,-6,·,·
Cc1cc(OCC(=O)Nc2ccc3oc(-c4cccnc4)nc3c2)cc(C)c1Cl,-12,0,-1,-5,·,·
CC(=O)c1c(C)[nH]c(C(=O)CSC(=S)N2CCCC2)c1C,-41,1,0,15,·,·
COc1ccc2c(c1)C(C)CC(C)(C)N2C(=O)NC1CCCCC1 (stereo unspecified),-22,1,-1,17,·,·
COc1ccc(Br)cc1/C=N/NC(=O)CSc1ccccn1,1,1,7.0*,10,0,-13
SMILES,TEAD-YAP block,FBW7 act,GPR151 activ,MITF primary,GPR151 conf act,GPR119 counter
CC1CCN(C(=O)Oc2ccccc2)CC1,1,0,1,2,·,·
COc1ccc(CNC(=O)CSc2nnc3n2C(C)(C)Cc2ccccc2-3)cc1,16,0,0,-4,·,·
Cc1cc(C)n2nc(NCc3ccccc3Cl)nc2n1,-20,0,5.1*,15,1,5
O=C(Nc1ccc(C(F)(F)F)cc1)C(=O)N1CCCCC1,-49,1,-1,16,·,·
O=C(O)CN(CCN(CC(=O)O)CC(=O)O)CCN(CC(=O)O)CC(=O)O,6,0,8.1*!,41,1,10
CC(CN1c2ccccc2Sc2ccccc21)N(C)C (stereo unspecified),-7,0,7.4*!,-7,-1,-5
Cc1nnc(NC(C)c2ccccc2)[nH]c1=O (stereo unspecified),-1,0,5.5*,-3,0,4
CCOc1cc(C2C(C#N)=C(N)Oc3n[nH]c(-c4ccccc4)c32)ccc1OC (stereo unspecified),-3,0,-1,2,·,·
CCOc1ccc(N(CC)C(=O)C(=O)Nc2ccc3nc4n(c(=O)c3c2)CCCCC4)cc1,8,1,11*,12,1,5
CCOC(=O)N1CCC(NCCNC(=O)c2ccc(Cl)cc2)CC1,17,0,12*,33,0,4
CSc1nsc(SC)c1C(=O)N1CCN(S(=O)(=O)c2ccc(C)cc2)C1C (stereo unspecified),3,0,5.0*,3,1,10
CC(=O)COc1ccc2c(C(F)(F)F)cc(=O)oc2c1,4,0,-1,-23,·,·
Cc1nn(C)cc1CNC(=O)c1ccc(Cl)cc1Cl,2,0,3,-18,·,·
O=C(O)c1ccccc1-c1ccccc1C(=O)NC1CS(=O)(=O)CC1O (stereo unspecified),-11,0,5.1*,-14,2,16
O=C([C@@H](O)COc1ccc(Br)cc1)N1CCC(Nc2ccc3cnccc3c2)CC1,7,0,0,17,·,·
Nc1cccc(C(=O)OCC(=O)NC2CCCc3ccccc32)c1 (stereo unspecified),9,0,5.2*,4,-1,-2
Cc1nnsc1C(=O)N(C)c1ccccc1,-2,0,8.2*,-10,0,-3
CCOC(=O)c1sc(=NC(=O)c2cccc3ccccc23)n(C)c1C,5,0,7.8*,3,0,6
c1cc(-c2noc(C3CCNCC3)n2)ccn1,3,0,3,3,·,·
Cc1c(C(=O)NC2CCCCCC2)sc2ncnc(N(C)c3ccccc3)c12,-3,0,0,-3,·,·
CCOC(=O)c1ccc(COC(=O)c2cc(Br)ccc2NC(C)=O)cc1,-13,0,6.3*,-1,0,-1
Cc1ccc(-c2nnc3sc(Cc4ccccc4)nn23)cc1,3,0,-2,18,·,·
CSc1cccc(NC(=O)COc2ccc(S(=O)(=O)NC3CCCCC3)cc2)c1,-4,0,5.3*,-1,2,3
Cc1cn2c3c(=O)n(CC(N)=O)c(=O)n(C)c3nc2n1-c1ccc(Cl)cc1,3,0,5.7*,5,0,-4
Cc1cncc2c(S(=O)(=O)N3CC[C@H](NC(=O)CN)C3)cccc12,5,0,6.1*,8,0,-11
